From PubChem BioAssay (NCI)
The panel holds about 83,000 compounds, 20% with a hit somewhere; the sample as a whole holds those more often.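 Cells were grown in 96-well plates and exposed to the test compound at a single concentration for 48 hours; results are reported as percent growth, with values below 10 considered active.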 Unmarked numbers belong to inactive results. Activity calls are given as the source filed them.

Assays:
Experiment in all cases: NCI-60 one-dose screen, 48 h (100 = growth as untreated, 0 = no growth, -100 = all killed)
Details in all cases: 10 µM unless noted
RPMI-8226 leukemia = tested on: RPMI-8226 leukemia
OVCAR-8 ovarian = tested on: OVCAR-8 ovarian
OVCAR-5 ovarian = tested on: OVCAR-5 ovarian
OVCAR-4 ovarian = tested on: OVCAR-4 ovarian
SK-OV-3 ovarian = tested on: SK-OV-3 ovarian
OVCAR-3 ovarian = tested on: OVCAR-3 ovarian
HS 578T breast = tested on: HS 578T breast
NCI/ADR-RES ovarian = tested on: NCI/ADR-RES ovarian
T-47D breast = tested on: T-47D breast
BT-549 breast = tested on: BT-549 breast
MDA-MB-435 melanoma = tested on: MDA-MB-435 melanoma
SW-620 colon = tested on: SW-620 colon
MCF7 breast = tested on: MCF7 breast
HCT-116 colon = tested on: HCT-116 colon
HCC-2998 colon = tested on: HCC-2998 colon
KM12 colon = tested on: KM12 colon
IGROV1 ovarian = tested on: IGROV1 ovarian

Row | SMILES | growth (RPMI-8226 leukemia) | growth (OVCAR-8 ovarian) | growth (OVCAR-5 ovarian) | growth (OVCAR-4 ovarian) | growth (SK-OV-3 ovarian) | growth (OVCAR-3 ovarian) | growth (HS 578T breast) | growth (NCI/ADR-RES ovarian) | growth (T-47D breast) | growth (BT-549 breast) | growth (MDA-MB-435 melanoma) | growth (SW-620 colon) | growth (MCF7 breast) | growth (HCT-116 colon) | growth (HCC-2998 colon) | growth (KM12 colon) | growth (IGROV1 ovarian)
1 | CC(=O)N1N=C2N(Cc3ccccc3)C(=O)c3c(sc4c3CCCC4)N2C1c1cn(-c2ccccc2)nc1-c1ccc(Cl)cc1 (configuration not stated) | 87.9% | 100% | 101% | 115% | 88% | 101% | 93% | 100% | 80.8% | 99.5% | 95.4% | 103% | 92.4% | 96.8% | 112% | 98% | 
2 | CC(C)(C)NC(C1=CC(C)(C)c2ccccc2C1=O)c1ccccc1 (configuration not stated) | -44.9% (active) | -47.9% (active) | -75% (active) | -52.9% (active) | 29.2% | -92.5% (active) | 46.4% | -43.3% (active) | -71.8% (active) | -32.9% (active) |  | -82.3% (active) | -63.6% (active) | -99.5% (active) | -31.3% (active) | -29.2% (active) | 
3 | CN(C)c1ccc(/C=N/n2c(-c3cc(F)c(Cl)cc3Cl)nn(CN3CCOCC3)c2=S)cc1 | 97.2% | 104% | 92.8% | 106% | 101% |  | 110% | 97.3% | 94.1% | 91.3% | 80.7% | 109% | 118% | 92.6% |  | 102% | 104%
4 | NC(CSC(c1ccccc1)(c1ccccc1)c1ccc(F)cc1)C(=O)O (configuration not stated) | -25.9% (active) | 11.1% | 34.9% | 48.8% | 34.3% | -39.5% (active) | 16.9% | 37.5% | 30.4% | 28.7% | -47.1% (active) | 30.1% | 11.7% | -7.69% (active) | 4.55% (active) | 5.24% (active) | 
5 | Cn1cnc([N+](=O)[O-])c1N1c2ccncc2Sc2ccncc21 | 85.8% | 83.4% | 99.7% | 179% | 92.2% | 92.7% |  | 97.1% | 86% |  | 110% | 95.1% | 101% | 95.7% | 114% | 103% | 
6 | O=C1CN(CCN2CC(=O)NC(=O)C2)CC(=O)N1 | 88.1% | 103% | 93.2% | 96.1% | 102% | 113% | 102% | 99.9% | 99.2% | 96.6% | 90.4% | 118% | 104% | 93.6% | 112% | 99.5% | 
7 | COc1cc([C@@H]2c3cc4c(cc3C(OC3O[C@@H]5COC(C)O[C@H]5[C@H](O)[C@H]3O)C3COC(=O)[C@@H]32)OCO4)cc(OC)c1O (some centres not stated) | 37.4% | 26.9% |  | 88.3% | 35% | 37.1% | 59.3% | 90.4% |  | 31.4% | 50% | 35.6% | 22.4% | 41.7% |  | 42.1% | 65.4%
8 | COc1ccc2c(c1)C(=O)/C(=C/c1cccc(OCC(=O)c3ccccc3)c1)O2 | -49.6% (active) | -29.9% (active) | 37.8% | -55.1% (active) | 121% | -84.4% (active) | 52% | 65.1% | -31.7% (active) | -15.9% (active) | 38% | -82.7% (active) | 32% | 0.433% (active) | -71.2% (active) | 71.7% | 
9 | COc1ccc(/C=C2\CS(=O)(=O)C/C(=C\c3ccc(OC)cc3)C2=O)cc1 | -41.2% (active) | -44.8% (active) | -20.2% (active) | 12.3% | 25.4% | -66.2% (active) | 48% | 10.5% | 14.6% | -38.6% (active) | -28.8% (active) | 0.757% (active) | -15% (active) | -83.2% (active) | -98% (active) | -93.2% (active) | 
10 | CCCOC(=O)c1ccc([N+](=O)[O-])o1 | 97.5% | 109% | 99.5% | 95.1% | 113% | 123% |  | 104% | 114% | 127% |  | 97.2% | 94.2% | 105% | 121% | 101% | 102%
11 | COC(=O)c1oc2c(C(C)=O)c(OCCN3CCCCC3)ccc2c1C | 97.6% | 107% | 107% | 161% | 107% |  | 107% | 95.5% | 129% | 130% |  | 103% | 105% | 89.7% | 113% | 102% | -8.51% (active)
12 | CC1(C)N=C(N)N=C(N)N1c1ccc(F)c(C(F)(F)F)c1 | 50.4% | 8.44% (active) | 41.8% | 55.3% | 60.5% | 53.9% | 99.3% | 91.9% | 91.1% | 61.5% | 40.6% | 30.2% | 26.8% | 19.8% | 34.3% | 27.2% | 
13 | Nc1nc2ccc(CNc3ccc(C(=O)NC(CC(=O)O)C(=O)O)cc3)cc2c(=O)[nH]1 (configuration not stated) | 44.3% | 13.1% | 52.2% | 65.6% | 76.8% | 58.2% | 97.5% | 33% | 84.7% | 74.3% | 40.4% | 31.8% | 27.2% | 16.8% | 45.1% | 29.8% | 
14 | Cc1cccc(NC(=O)CCc2ccc(N3C(N)=NC(N)=NC3(C)C)cc2)c1 | 32% | 47.7% | 46.7% | 51.7% | 60.3% | 65.6% | 91.4% | 95.6% | 73.1% | 45.8% |  | 33.5% | 29.3% | 18.9% |  | 22.7% | 
15 | Cc1cn(C2CC(F)C(CO)O2)c(=O)[nH]c1=O (configuration not stated) | 82.5% | 90.4% | 94.4% | 93.1% | 93.1% | 137% | 133% | 86.5% | 98% | 80.7% | 78.2% | 115% | 113% | 95.6% | 100% | 99.1% | 
16 | COc1cc(NC(C)CCCN2C(=O)c3ccccc3C2=O)c2ncccc2c1OC (configuration not stated) | 55.5% | 85.5% | 99.1% | 50.8% | 92.5% |  | 95.7% | 90.6% | 66.8% | 91.2% | 92.1% | 84.7% | 41.8% | 84.5% | 124% | 80.2% | 63.6%
17 | CCC(C)Nc1ccc(N)cc1 (configuration not stated) | -25.4% (active) |  | 74% | -4.82% (active) | 38.5% | -42.9% (active) | 78.9% | 70.6% |  | 31.7% | 12.7% | 29.9% | 3.94% (active) | -34.8% (active) | 28.4% | 8.28% (active) | 
18 | Clc1ccc2c(c1)nnn1c3ncccc3c(Br)c21 | 83.2% | 71.9% | 101% | 77.1% | 51.3% | 70.8% | 16.7% | 85.8% | 60.7% | 72.1% | 95.2% | 78.9% | 64.2% | 68.4% | 108% | 86.4% | 
19 | COc1cc(/C=C/C(=O)c2c(C)[n+]([O-])c3ccccc3[n+]2[O-])ccc1O | 104% | 89.4% | 110% | 155% | 97.8% |  | 99.4% | 104% | 111% | 89.5% | 78.6% | 92.9% | 93% | 91.2% |  | 108% | 61.4%
20 | CCC1S/C(=N\N=C(/C)c2ccco2)N(c2ccccc2)C1=O (configuration not stated) | 60.4% | 106% | 105% | 98.4% | 135% |  | 231% | 105% | 107% | 106% | 92.7% | 119% | 81% | 68.6% | 112% | 86.1% | -17.1% (active)
